Shown are actives, neighbours in structure and some others; about 22% of the full set was active somewhere.
Shiga toxin inh = blocks Shiga toxin action in Vero cells; Vero cells, Shiga toxin protein synthesis inhibition reporter; inhibition, % at 38.7 µM; hit rate 9.2% among 290,000; in the data active = inhibition mostly above about 28%, no sharp cut-off; inactive = mostly below about 43%
Pf growth 96h = inhibits malaria parasite growth, 96 h; Potency, µM (top dose mostly 28.7 µM), actives largely listed as inhibitors; P. falciparum luciferase reporter growth, 96 h; AID 504834; hit rate 6.9% among 320,000
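Plates of compound plus infected erythrocytes (2% hematocrit, 0.05% parasitemia final) incubate 96 hours, 37 C, 5% CO2. Detection reagent added; reduced luminescence from the parasites' luciferase reporter flags inhibition.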
Pf growth 48h = P. falciparum growth inhibition at 48 hours (one generation); P. falciparum luciferase growth in erythrocytes, 48 h; Potency, µM (titrated, usually from 28.7 µM), actives largely listed as inhibitors; hit rate 5.9% among 310,000; AID 504832
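In quantitative HTS format, infected erythrocytes bearing luciferase-reporter parasites were treated for a single generation at 37 C. Luminescence after adding detection reagent served as the growth measure.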
LmPK inh = inhibitors of Leishmania mexicana pyruvate kinase | Q27686 | purified LmPK, Kinase-Glo ATP luminescence, 1 h | Potency, µM (top dose mostly 57.5 µM), hits mostly inhibitors | hit rate 0.37% among 290,000 | AID 1721
Target sequence (Q27686 whole entry, looked up): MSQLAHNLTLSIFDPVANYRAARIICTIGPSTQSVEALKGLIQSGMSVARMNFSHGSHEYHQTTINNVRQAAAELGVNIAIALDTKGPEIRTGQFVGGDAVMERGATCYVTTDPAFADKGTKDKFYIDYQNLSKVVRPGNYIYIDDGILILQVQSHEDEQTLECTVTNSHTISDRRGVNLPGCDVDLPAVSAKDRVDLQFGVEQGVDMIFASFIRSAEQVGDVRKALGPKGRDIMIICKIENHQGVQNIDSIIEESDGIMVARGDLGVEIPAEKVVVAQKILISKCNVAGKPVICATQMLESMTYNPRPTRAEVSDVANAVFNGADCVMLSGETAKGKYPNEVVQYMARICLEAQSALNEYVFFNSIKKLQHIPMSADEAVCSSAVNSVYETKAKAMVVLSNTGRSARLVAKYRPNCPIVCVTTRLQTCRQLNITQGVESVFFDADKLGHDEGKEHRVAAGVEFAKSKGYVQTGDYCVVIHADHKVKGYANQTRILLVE
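Screened at intermediate enzyme activity to detect both inhibitors and activators: LmPK at 0.1 nM, with a 0.5 nM enzyme column as activation reference. PEP 0.5 mM, ADP 0.1 mM; ATP detected by luminescence after 1 h.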
Cycloheximide cs = counter-screen hit for Shiga toxin inhibitors, cycloheximide; hit rate 12% among 300,000; cell reporter, cycloheximide protein synthesis inhibition counterscreen; max response, %; in the data active = max response mostly above about 13%, no sharp cut-off; inactive = mostly below about 14%; note: read at 38.3 µM for the half of the compounds with a filed dose
Large screens that a line does not name were inactive. Unless noted, calls come from the whole dose curve; as a rule, active = well fitted inhibition curve with a large enough effect; inconclusive = small, poorly fitted or top-dose-only effect, or another doubt; inactive = no such curve, though single readings can be large or run the other way.

COCCNC(=S)NC(=O)c1ccc(C(C)(C)C)cc1	Shiga toxin inh 96, Pf growth 96h inconclusive, Cycloheximide cs 59
COc1ccccc1CC(=O)N1CCN(c2cccc(Cl)c2)CC1	none
CC(Sc1nc(N2CCOCC2)c2c(c1C#N)CC(C)(C)OC2)C(=O)Nc1ccccc1 (configuration not stated)	Pf growth 48h 13µM (no result: Pf growth 96h)
Cc1cccc(NC(=S)N2CCN(c3cc(C)ccc3C)CC2)c1	none
CCC(C(=O)Nc1cc(C(=O)Nc2cc(C)ccn2)ccc1Cl)c1ccccc1 (configuration not stated)	Pf growth 96h 8.3µM, Pf growth 48h 8.3µM, Cycloheximide cs 19
COc1ccccc1N1CCN(C(=S)Nc2cccc(C)c2)CC1	Cycloheximide cs 33
CC1CC(C)CN(CCCNC(=O)C2CCC(=O)N2C2CCCC2)C1 (configuration not stated)	Pf growth 96h 10µM
Cc1cc(N2CCCC2=O)cc(C)c1S(=O)(=O)NCCOc1ccc(C(C)(C)C)cc1	Pf growth 96h inconclusive, Pf growth 48h 13.1µM
Cc1cccc(NC(=O)CCSc2nnc(Cc3ccccc3)o2)c1	Pf growth 96h inconclusive
Cn1ccnc1SCC(=O)Nc1ccccc1	none
COc1ccc(-c2cc(C(=O)Nc3ccc(O)cc3)c3ccccc3n2)cc1OC	Shiga toxin inh 62, Pf growth 96h inconclusive, Pf growth 48h 6.6µM, Cycloheximide cs 28
Cc1ccc(S(=O)(=O)Nc2cc(Cl)c(O)c3ncccc23)cc1	Pf growth 48h 7.38µM
O=C(NC(=S)Nc1ccccc1)c1cncc(C#Cc2ccccc2)c1	none
CC1(C)CC(=O)C2=C(C1)OC(N)=C(C#N)C2c1ccoc1 (configuration not stated)	none
COc1cc(C2C(C#N)=C(N)OC3=C2C(=O)CCC3)cc(OC)c1OC(=O)N1CCOCC1 (configuration not stated)	Pf growth 96h 4.7µM
CC(=O)NCc1cc(Cl)c2cccnc2c1O	Pf growth 48h inconclusive (no result: Shiga toxin inh, LmPK inh, Cycloheximide cs)
OCCn1c(-c2ccc3c(c2)OCO3)csc1=Nc1ccccc1	Shiga toxin inh 45.9, Cycloheximide cs 37.0
Cc1cc2c(s1)c1cnn(Cc3ccc(C(C)C)cc3)c(=O)c1n2C	none (no result: Pf growth 96h, Pf growth 48h, LmPK inh)
COc1ccc(C(=O)Nc2ccc(C(=O)N3CCCC3)cc2)cc1[N+](=O)[O-]	Pf growth 48h inconclusive
OCCn1c(-c2ccc(F)cc2)csc1=Nc1ccccc1	Shiga toxin inh 71.0, Cycloheximide cs 21.8
CC1Cc2ccccc2N1C(=O)CN1CCc2ccccc2C1 (configuration not stated)	Pf growth 96h inconclusive, Pf growth 48h inconclusive
COc1ccc(C(=O)/C=C2\Sc3ccccc3N2C)cc1	Cycloheximide cs 35
CC(C)CCOCc1nc2sc3c(c2c(=O)[nH]1)CCC(C)C3 (configuration not stated)	none (no result: Pf growth 48h)
O=C(CCCC(=O)N(c1ccc2c(c1)OCCO2)C(C(=O)NC1CCCCC1)c1ccc(F)cc1)Nc1ccccn1 (configuration not stated)	Pf growth 96h 10.4µM, Pf growth 48h inconclusive
Nc1nc(Sc2c([N+](=O)[O-])cc(C(F)(F)F)cc2[N+](=O)[O-])n[nH]1	Shiga toxin inh 48, Pf growth 96h inconclusive, Pf growth 48h inconclusive
CCOC(=O)n1c(=O)oc2cc(S(=O)(=O)N3CCCCC3)ccc21	Pf growth 96h 0.0029µM, Pf growth 48h inconclusive
O=C(Cn1cc([N+](=O)[O-])cn1)N1CCCc2ccccc21	Shiga toxin inh 52.6
C/C(CC(=O)Nc1ccccn1)=N\NC(=O)Cc1cccc2ccccc12	none
COc1cc(NC(=O)CSc2ncnc3c2cnn3Cc2ccccc2)cc(OC)c1	Pf growth 48h 12µM (no result: Pf growth 96h)
CCSc1nc(N2CCOCC2)c2c(c1C#N)CC(C)(C)N(C)C2	Pf growth 96h 5.2µM (no result: Pf growth 48h)
CN(C)S(=O)(=O)c1cccc(COc2ccccc2C(=O)Nc2ccccc2)c1	Pf growth 96h 9.3µM, Pf growth 48h 10µM
CN(C)c1ccc(CCN2CCOCC2)cc1	none (no result: Shiga toxin inh, LmPK inh, Cycloheximide cs)
Cc1ccn2c(Nc3ccccc3C)c(-c3ccccn3)nc2c1	Pf growth 48h inconclusive
Cc1ccc(C)c(S(=O)(=O)NCC(=O)NCc2ccco2)c1	Pf growth 96h inconclusive
CC1CCc2c(sc3nc(CSc4n[nH]c(N)n4)[nH]c(=O)c23)C1 (configuration not stated)	Shiga toxin inh 37
Nc1nonc1-n1nnc(C(=O)N/N=C/c2ccc(OCc3ccccc3)cc2)c1CNc1ccccc1	Pf growth 96h inconclusive
O=C(CSc1nc2ccccc2s1)NCc1cc([N+](=O)[O-])ccc1O	Pf growth 96h inconclusive (no result: Shiga toxin inh, LmPK inh, Cycloheximide cs)
COc1ccc(NC(=O)COC(=O)CCc2ccccc2)c(OC)c1	Pf growth 48h inconclusive
COc1cc(C2C(C#N)=C(N)OC3=C2C(=O)CC(C)(C)C3)ccc1OCCN1CCOCC1 (configuration not stated)	Cycloheximide cs 21
Cc1ccc(C)c(S(=O)(=O)N2CCN(C(=O)c3ccnn3C)CC2)c1	Pf growth 48h inconclusive
Cc1ccc(C(C(=O)NC2CCCCC2)N(C(=O)CCCC(=O)Nc2ccccn2)c2ccc3c(c2)OCCO3)cc1 (configuration not stated)	Pf growth 96h inconclusive, Pf growth 48h inconclusive, Cycloheximide cs 10.6
CCN(CC)C(=O)N[C@H]1C[C@@H]2c3cccc4[nH]cc(c34)C[C@H]2N(C)C1	Pf growth 96h 0.928µM, Pf growth 48h inconclusive
COc1ccccc1NC(=O)NC1CCS(=O)(=O)C1 (configuration not stated)	none
Cc1cccc(CC2SC(N)=NC2=O)c1 (configuration not stated)	none
Cn1c(=O)c2sc3c(c2n(CC(=O)Nc2ccccc2)c1=O)COC(C)(C)C3	Pf growth 96h inconclusive, Pf growth 48h inconclusive
CN1CC[C@@]2(C)c3cc(O)ccc3N(C)C2O1 (some centres not stated)	none (no result: Pf growth 96h, Pf growth 48h, LmPK inh)
O=C(CSc1ncnc2nc[nH]c12)c1ccc2ccccc2c1	Shiga toxin inh 42, Pf growth 96h 5.2µM, Cycloheximide cs 33
COc1ccccc1C1C=C(c2ccccc2)Nc2nnnn21 (configuration not stated)	Shiga toxin inh 165
COC(=O)C1=C(C(=O)OC)[C@@H]2N(C)c3ccccc3[C@@]23C[C@@H](CO)N(C(=O)c2ccco2)C3=N1	none (no result: Shiga toxin inh, Pf growth 96h, Pf growth 48h, Cycloheximide cs)
Cc1cc(C(=O)CN2C(=O)NC(c3ccccc3)(c3ccccc3)C2=O)c(C)n1Cc1ccccc1	Pf growth 96h 8.3µM, Pf growth 48h inconclusive
O=C(NCc1ccccn1)C1CCC(=O)N1C1CCCCC1 (configuration not stated)	Pf growth 96h 1.9µM (no result: Pf growth 48h)
Cn1ccnc1SCC(=O)c1cc2ccccc2o1	Shiga toxin inh 117, Cycloheximide cs 45
O=C(C1CCCO1)N1CCN(c2ccccn2)CC1 (configuration not stated)	none
O=C(CCC(=O)N1CCOCC1)Nc1ccc(Cl)c(Cl)c1	none
Fc1ccc(C2=CC(c3ccco3)n3nnnc3N2)cc1 (configuration not stated)	Shiga toxin inh 47, Cycloheximide cs 39
COc1ccc(C2(CNC(=O)c3ccc(OC)c([N+](=O)[O-])c3)CCCCC2)cc1OC	Pf growth 96h inconclusive, Pf growth 48h inconclusive
O=C(Nc1nc(-c2ccc(F)cc2)cs1)c1ccc(N2C(=O)CCC2=O)cc1	none
CCCCC(CC)CNC(=O)C(=O)c1ccccc1NC(C)=O (configuration not stated)	Pf growth 96h inconclusive, Pf growth 48h inconclusive
Cc1ccc(SC(C)C(=O)O/N=C(\N)c2ccncc2)cc1 (configuration not stated)	Pf growth 96h inconclusive, Pf growth 48h inconclusive, Cycloheximide cs 19.9
C/C(CC(=O)Nc1ccccn1)=N\NC(=O)c1ccccc1O	Shiga toxin inh 68.2, Cycloheximide cs 51.7
